# Only a selection was taken, and hits are over-represented in it overall.
# Pf Dd2 inh – Plasmodium falciparum Dd2 growth inhibition; P. falciparum Dd2 growth, SYBR Green, 72 h; Potency, µM (doses to about 28.9 µM), for the others: at the top dose activity, negative = inhibition, hits mostly inhibitors; actives 4.3% (n = 120,000); active = well fitted inhibition curve with a large enough effect;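 note: plate controls were DMSO vehicle for no effect and reference drug for full effect; nearly all actives have a fitted effect of over 65% in size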
#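 Readout: SYBR Green fluorescence, 485 nm excitation, 535 nm emission, after ~16 h lysis at 37C. Before that, Dd2-infected red cells (2.5% hematocrit) grew 72 h with compound, 29 uM top final concentration.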
# Active calls of the source: *; i = inactive; [ ] = another dose, or the depositor's remark. Potency is the fitted concentration of half-maximal effect.
SMILES,Pf Dd2 inh
O=C(c1cncc(N2CCCC(CCc3cccc(F)c3)C2)n1)N1CCCCC1 (configuration not stated),11µM*
Cc1ccc(S(=O)(=O)c2nc(S(=O)(=O)c3ccc(C)cc3)c(NCCCOC(C)C)s2)cc1,2.2µM*
Cc1cccc(Cn2c(SCc3ccc(C(=O)NCCc4ccccc4)cc3)nc3ccncc32)c1,3.2µM*
O=C1CC(c2ccccc2)N(C(=O)CNC(=O)c2ccoc2)CCCCCCN1 (configuration not stated),-25%
CCN(CC)C(=O)c1sc2c(c1C)c(=O)n(CCc1ccccc1)c(=O)n2Cc1ccc(C)cc1,11µM*
Cc1ccncc1C(=O)N1C[C@@H](Oc2ccccc2)C[C@H]1C(=O)N1CCOCC1,44%
CC(=O)NCCC(=O)N1Cc2ccccc2CC2(CCN(Cc3cccnc3)C2)C1 (configuration not stated),9%
Cn1cnc(C(=O)N2CCC(C3CCN(S(C)(=O)=O)CC3)C2)c1 (configuration not stated),13%
CCOc1ccc(NC(=O)Cn2cc(C(=O)c3ccc(F)cc3)c(=O)c3cc4c(cc32)OCCO4)cc1,9%
Cc1cc(C)c(C(=O)N(CC2CCN(C3Cc4ccccc4C3)CC2)CC2CCCO2)o1 (configuration not stated),i
O=C(NCc1ccco1)C1COC2(CCN(C(=O)c3ccc(F)cc3)CC2)N1C(=O)c1ccco1 (configuration not stated),-15%
CC(C)CN(C1CCOCC1)C1CN(C(=O)c2ccncc2)C1,-10%
Cc1ccc(-c2nnc(Nc3cccc(Cl)c3)c3ccccc23)cc1S(=O)(=O)N1CCOCC1,6%
Cc1ccc(C)c(CN2CCC(CNC(=O)c3occc3C)C2)c1 (configuration not stated),-7%
COc1ccccc1-c1ccc(CN2CCN(c3ccc(Cl)nn3)C(=O)C2)cc1,-12%
CC(=O)N1CCc2nn(CC(=O)N3CCN(c4ccccc4)CC3)c(=O)cc2C1,i
COc1ccccc1NS(=O)(=O)c1cc2c(cc1Cl)NC(=O)CO2,8.9µM*
Cc1ccc(-c2ccc(C=O)cc2)cc1Cl,8%[44.1 µM]
CC(C)(C)C1CCC2(CC1)NC(=O)N(CC(=O)Nc1ccccc1)C2=O (configuration not stated),i
CCOC(=O)N1CCc2c(sc3c2c(=O)n(-c2ccc(Cl)cc2)c(=O)n3CC(=O)c2ccc(F)cc2)C1,i
Cc1cc(C)cc(NC(=O)N2CCCC2c2nncn2C2CCCC2)c1 (configuration not stated),-8%
CS(=O)(=O)N1CCCC(C(=O)N2CCN(Cc3ccccc3)CC2)CCNC(=O)CC1 (configuration not stated),-1%
CN(c1ccccc1)c1ccc2c(n1)CN(Cc1ccc(F)cc1)C(=O)CO2,i
Cc1ncc2c(n1)C[C@@H]1CC[C@H]2N1C(=O)Nc1ccccc1,7%
CCCCc1ncc(CN2CCCC(C(=O)Nc3ccccc3-c3ccc(OC)cc3)C2)[nH]1 (configuration not stated),8.9µM*
SMILES,Pf Dd2 inh
Cc1ccc(CN2C(=O)NC3(CCCN(C(=O)c4cccc(Cl)c4)C3)C2=O)cc1 (configuration not stated),i
COCC(=O)N(C1CCOCC1)C1CCN(C(=O)Cc2ccccc2F)CC1,24%
Cc1ncccc1C(=O)N1CCC(N2C(=O)C3(CCCC3)C2c2ccccc2)CC1 (configuration not stated),i
CC(=O)NCCC(=O)N1Cc2ccccc2CC2(CCCN(CC3CCCC3)C2)C1 (configuration not stated),-18%
COc1ccc(NC(=O)CCNS(=O)(=O)c2cccc3nsnc23)cc1,10%
COc1cc2ncnc(N3CC4CCC(C3)N4CC(F)(F)F)c2cc1OC,-24%
C=CCN1CC2(CCC1=O)CCN(C(=O)[C@H](N)c1ccccc1)CC2,-15%
COc1ccc(N2CC(NC(=O)c3ccc(S(=O)(=O)N4CCCCC4)cc3)CC2=O)cc1OC (configuration not stated),i
O=c1n(-c2ccncc2)nc2n1CCN(Cc1ccc(C(F)(F)F)cc1)C2,7.9µM*
CN(C)CCNC(=O)c1nc2nc(-c3ccccc3)c(-c3ccccc3O)cc2n1C,5.6µM*
Fc1ccc(OCC2CCCN(c3ccc(Cn4ccnc4)cn3)C2)cc1 (configuration not stated),11µM*
Cn1ccc2c(C(=O)NCCc3cnc[nH]3)nc(-c3cccc(CO)c3)cc21,i
Cc1ccc(Cl)cc1NC(=O)N1CCC(OC2CCN(S(C)(=O)=O)CC2)CC1,111%
c1cc(CN2CCC(Oc3nccnc3N3CCOCC3)C2)ccn1 (configuration not stated),-25%
CCOc1ccccc1NC(=O)c1sc2nc3c(cc2c1N)CN(Cc1ccccc1)CC3,10µM*
CN1[C@@H](CCC(=O)Nc2ccccc2)CNC(=O)[C@@H]2[C@H]1CCN2C1CCCCC1,i
CS(=O)(=O)N1CCCN(C(=O)c2ccsc2)CCNC(=O)CC1c1ccccc1 (configuration not stated),3%
CCC(CC)NC(=O)CCC1CCN(C(=O)c2ccccc2F)CC1,10%
CN1C(=O)c2cccn2CC1C(=O)NC1CCS(=O)(=O)C1 (configuration not stated),24%
CCN(Cc1cccc2cnccc12)CC1CCCN(CCc2cccc(F)c2)C1 (configuration not stated),2.2µM*
c1ccc(-c2noc(-c3cncnc3Nc3ccc4c(c3)OCO4)n2)cc1,5.6µM*
CCOc1ccc(C(=O)N2CC(c3nnc(-c4ccc(C)cc4)o3)C3(CCOCC3)C2)cc1 (configuration not stated),i
COCCOCc1nc(C2CCN(C(=O)NCc3ccc(F)cc3)CC2)no1,i
Cc1cc(C)n(C2CCN(c3nccc(-c4ccccn4)n3)C2)n1 (configuration not stated),1%
Cn1cncc1C(=O)N1C[C@@H](COCC2CC2)[C@H](c2ccncc2)C1,7%
SMILES,Pf Dd2 inh
CCN1CCN(C(=O)Cn2c(C)ccc(NC(=O)Nc3ccc(C)cc3)c2=O)CC1,-19%
COc1cc(OC)cc(-c2nc(C3CC(=O)N(c4ccc(OC)c(OC)c4)C3)no2)c1 (configuration not stated),53%
Cc1ccc2nc(N(Cc3cccnc3)C(=O)C3CCCCC3)sc2c1,2.5µM*
CC(C(=O)N1CCOCCNC(=O)CC1)c1ccccc1 (configuration not stated),-9%
CCC(Sc1nc2c(sc3ccccc32)c(=O)n1CCc1ccc(OC)c(OC)c1)C(=O)N(CC)CC (configuration not stated),4µM*
Cc1cc(C)cc(OCC(=O)NCC(c2ccc(Cl)cc2)N2CCCCC2)c1 (configuration not stated),11µM*
CCOc1ccc(NC(=O)NCCCN2CCN(c3ccc(F)cc3)CC2)cc1,i
CN1CCN(c2ccc3nnc(-c4cc(C(=O)Nc5cccc(Cl)c5)ccn4)n3n2)CC1,i
COc1ccc(C(=O)NC2CCCN(c3cc(-c4ccc(F)cc4)[nH]n3)C2)c(C)c1 (configuration not stated),-20%
CCOc1ccc(NC(=O)Cn2c(C)cc3nc4n(c(=O)c32)CCCCC4)cc1,-12%
